Data published in PubChem BioAssay (EPA / NIEHS).
Results filed as inconclusive are left out. Calls of active or inactive are those of the source. Rule for the calls: active = hit-call score of the fitted dose curve at least 0.9, where 1 is the maximum; inconclusive = response in the unintended direction; inactive = score below 0.9.

Assays:
[1] = biological target: Adenosine receptor A1 (Bos taurus) (UniProt P28190); test: NVS_GPCR_bAdoR_NonSelective: NovaScreen (NVS) G Protein-Coupled Receptor Assay for bovine Adenosine Receptor (AdoR), Non-selective Binding (AID 2283244)
Chain of Adenosine receptor A1 (Bos taurus) (P28190 whole entry, looked up): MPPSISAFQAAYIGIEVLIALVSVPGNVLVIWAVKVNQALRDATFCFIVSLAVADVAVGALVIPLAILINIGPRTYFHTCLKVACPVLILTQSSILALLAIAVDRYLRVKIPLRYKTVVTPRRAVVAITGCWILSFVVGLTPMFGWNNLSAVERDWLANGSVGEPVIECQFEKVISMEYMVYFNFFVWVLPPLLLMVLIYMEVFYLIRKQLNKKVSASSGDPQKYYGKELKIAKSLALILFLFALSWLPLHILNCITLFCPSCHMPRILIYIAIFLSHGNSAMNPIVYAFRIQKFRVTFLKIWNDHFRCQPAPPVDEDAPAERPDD
Method in brief: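 Bovine striatal membranes, radioligand displacement binding, 1 h after dosing, filter-based scintillation counting. Screened in duplicate at 25 uM, then concentration-response up to 50 uM; loss of specific binding relative to DMSO.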

[2] = biological target: sheep Cyclooxygenase-2 (Cox2), PTGS2 (gene 443460) (UniProt P79208); test: NVS_ENZ_oCOX2: NovaScreen (NVS) Enzymatic Assay for sheep Cyclooxygenase-2 (Cox2) (AID 2283231)
Chain of sheep Cyclooxygenase-2 (Cox2), PTGS2 (gene 443460) (P79208 whole entry, looked up): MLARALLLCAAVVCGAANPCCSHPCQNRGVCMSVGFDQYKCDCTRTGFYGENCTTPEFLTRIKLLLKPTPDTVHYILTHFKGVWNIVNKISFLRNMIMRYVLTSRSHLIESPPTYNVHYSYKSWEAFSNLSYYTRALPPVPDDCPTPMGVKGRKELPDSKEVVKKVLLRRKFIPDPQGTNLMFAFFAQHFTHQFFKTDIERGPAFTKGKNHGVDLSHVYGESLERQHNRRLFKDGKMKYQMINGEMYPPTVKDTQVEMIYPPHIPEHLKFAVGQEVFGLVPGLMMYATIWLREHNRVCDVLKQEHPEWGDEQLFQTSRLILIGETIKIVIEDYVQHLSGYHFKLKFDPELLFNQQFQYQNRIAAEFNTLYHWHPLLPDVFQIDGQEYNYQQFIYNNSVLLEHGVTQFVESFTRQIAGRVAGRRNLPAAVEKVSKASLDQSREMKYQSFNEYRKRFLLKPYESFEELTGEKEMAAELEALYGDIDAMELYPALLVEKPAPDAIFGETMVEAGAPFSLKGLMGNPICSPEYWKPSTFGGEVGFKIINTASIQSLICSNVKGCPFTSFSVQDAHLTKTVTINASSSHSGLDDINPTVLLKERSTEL
Method in brief: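 Enzyme from ovine placenta, cell-free; colorimetric absorbance read 0.66 hour after dosing, loss of signal vs DMSO. Screened in duplicate at 25 uM, then concentration-response up to 50 uM.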

[3] = biological target: human Vascular Endothelial Growth Factor Receptor 1 (VEGFR1), FLT1 (gene 2321) (UniProt P17948); test: NVS_ENZ_hVEGFR1: NovaScreen (NVS) Enzymatic Assay for human Vascular Endothelial Growth Factor Receptor 1 (VEGFR1) (AID 2283226)
Chain of human Vascular Endothelial Growth Factor Receptor 1 (VEGFR1), FLT1 (gene 2321) (P17948 whole entry, looked up): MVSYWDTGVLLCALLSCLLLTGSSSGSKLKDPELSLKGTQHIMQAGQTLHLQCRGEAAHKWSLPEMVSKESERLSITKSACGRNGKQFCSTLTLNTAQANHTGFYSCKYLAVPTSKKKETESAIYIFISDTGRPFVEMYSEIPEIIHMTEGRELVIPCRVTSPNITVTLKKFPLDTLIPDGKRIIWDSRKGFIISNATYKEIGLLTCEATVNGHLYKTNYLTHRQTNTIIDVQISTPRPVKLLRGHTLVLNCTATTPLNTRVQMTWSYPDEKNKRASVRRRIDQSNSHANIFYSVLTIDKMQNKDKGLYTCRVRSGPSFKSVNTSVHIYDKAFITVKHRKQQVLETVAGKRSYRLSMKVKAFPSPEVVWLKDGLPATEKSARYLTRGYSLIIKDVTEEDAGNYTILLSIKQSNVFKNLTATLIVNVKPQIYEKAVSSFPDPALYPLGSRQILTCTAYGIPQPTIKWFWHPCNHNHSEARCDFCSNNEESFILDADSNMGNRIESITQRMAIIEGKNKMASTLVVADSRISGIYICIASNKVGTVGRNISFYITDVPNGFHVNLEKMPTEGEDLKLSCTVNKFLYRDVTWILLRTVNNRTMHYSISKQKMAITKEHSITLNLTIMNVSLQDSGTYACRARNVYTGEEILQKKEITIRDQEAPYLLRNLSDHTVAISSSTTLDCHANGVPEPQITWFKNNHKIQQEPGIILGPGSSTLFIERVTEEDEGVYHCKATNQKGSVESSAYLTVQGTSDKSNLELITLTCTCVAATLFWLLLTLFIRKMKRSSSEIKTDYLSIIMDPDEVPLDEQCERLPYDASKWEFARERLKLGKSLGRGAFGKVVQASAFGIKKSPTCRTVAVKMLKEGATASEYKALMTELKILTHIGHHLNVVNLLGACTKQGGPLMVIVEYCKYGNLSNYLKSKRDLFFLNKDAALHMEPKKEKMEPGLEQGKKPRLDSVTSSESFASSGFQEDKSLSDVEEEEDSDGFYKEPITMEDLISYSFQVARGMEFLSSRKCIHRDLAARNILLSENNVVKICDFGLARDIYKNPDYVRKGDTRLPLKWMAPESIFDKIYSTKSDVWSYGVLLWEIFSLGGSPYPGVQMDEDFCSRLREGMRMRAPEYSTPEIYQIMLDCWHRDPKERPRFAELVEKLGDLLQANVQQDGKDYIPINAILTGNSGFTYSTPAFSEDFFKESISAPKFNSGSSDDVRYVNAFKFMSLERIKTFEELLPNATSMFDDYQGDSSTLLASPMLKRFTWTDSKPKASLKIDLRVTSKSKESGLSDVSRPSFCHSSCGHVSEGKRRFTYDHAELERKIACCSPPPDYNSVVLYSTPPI
Method in brief: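 Cell-free assay of recombinant human VEGFR1 kinase with substrate, measured 1 h after dosing; fluorescence with electrophoretic mobility-shift separation of substrate and product, referenced to DMSO; primary screen at 25 uM in duplicate, actives then run in concentration series.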

[4] = biological target: sheep Cyclooxygenase-1 (Cox1), PTGS1 (gene 443551) (UniProt P05979); test: NVS_ENZ_oCOX1: NovaScreen (NVS) Enzymatic Assay for sheep Cyclooxygenase-1 (Cox1) (AID 2283239);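 note: actives reduce cyclooxygenase activity so potencies are for inhibitors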
Chain of sheep Cyclooxygenase-1 (Cox1), PTGS1 (gene 443551) (P05979 whole entry, looked up): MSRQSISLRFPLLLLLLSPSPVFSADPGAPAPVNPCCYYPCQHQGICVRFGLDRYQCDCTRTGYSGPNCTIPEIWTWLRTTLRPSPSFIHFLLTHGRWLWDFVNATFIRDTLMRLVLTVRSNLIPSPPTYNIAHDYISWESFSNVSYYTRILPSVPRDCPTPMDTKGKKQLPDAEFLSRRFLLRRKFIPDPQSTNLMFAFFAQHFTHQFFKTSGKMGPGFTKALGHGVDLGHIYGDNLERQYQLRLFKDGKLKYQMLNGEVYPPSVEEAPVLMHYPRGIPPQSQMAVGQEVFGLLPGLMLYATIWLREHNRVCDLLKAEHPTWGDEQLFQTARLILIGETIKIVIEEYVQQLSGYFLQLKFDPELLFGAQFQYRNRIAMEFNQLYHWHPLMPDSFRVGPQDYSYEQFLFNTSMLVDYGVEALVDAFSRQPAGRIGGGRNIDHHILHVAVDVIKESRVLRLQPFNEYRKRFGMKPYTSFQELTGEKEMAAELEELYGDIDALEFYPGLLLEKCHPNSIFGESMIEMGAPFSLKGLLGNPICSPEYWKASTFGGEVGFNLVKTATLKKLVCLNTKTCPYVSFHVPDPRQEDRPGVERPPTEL
Method in brief: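 Tested in duplicate at 25 uM, then in concentration series if active, against seminal vesicle extract from sheep. Enzyme activity was measured colorimetrically at 0.66 hour and normalised to DMSO.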

[5] = biological target: human SRC Proto-Oncogene, Non-receptor Tyrosine Kinase (SRC), SRC (gene 6714) (UniProt P12931); test: NVS_ENZ_hSRC: NovaScreen (NVS) Enzymatic Assay for human SRC Proto-Oncogene, Non-receptor Tyrosine Kinase (SRC) (AID 2283223)
Method in brief: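 Cell-free kinase activity assay with fluorescent substrate, product separated by electrophoretic mobility shift, read 1 h after dosing. Duplicate single point at 25 uM, then concentration-response up to 50 uM; loss of signal versus DMSO.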

[6] = biological target: human Tropomyosin Receptor Kinase A (TRKA), NTRK1 (gene 4914) (UniProt P04629); test: NVS_ENZ_hTrkA: NovaScreen (NVS) Enzymatic Assay for human Tropomyosin Receptor Kinase A (TRKA) (AID 2283224)
Method in brief: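 Recombinant human TrkA activity read after 1 h by fluorescence with electrophoretic mobility shift separating substrate and product. Primary screen in duplicate at 25 uM; actives were rerun in concentration-response up to 50 uM. Loss of signal versus DMSO.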

[7] = biological target: human Vascular Endothelial Growth Factor Receptor 3 (VEGFR3), FLT4 (gene 2324) (UniProt P35916); test: NVS_ENZ_hVEGFR3: NovaScreen (NVS) Enzymatic Assay for human Vascular Endothelial Growth Factor Receptor 3 (VEGFR3) (AID 2283229)
Method in brief: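 Cell-free recombinant VEGFR3 kinase reaction with fluorescent substrate, read 1 h after dosing by electrophoretic mobility shift separation of substrate and product. Single-concentration duplicate screen at 25 uM, then concentration-response up to 50 uM; loss of activity versus DMSO.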

[8] = biological target: human Vascular Endothelial Growth Factor Receptor 2 (VEGFR2), KDR (gene 3791) (UniProt P35968); test: NVS_ENZ_hVEGFR2: NovaScreen (NVS) Enzymatic Assay for human Vascular Endothelial Growth Factor Receptor 2 (VEGFR2) (AID 2283230)
Chain of human Vascular Endothelial Growth Factor Receptor 2 (VEGFR2), KDR (gene 3791) (P35968 whole entry, looked up): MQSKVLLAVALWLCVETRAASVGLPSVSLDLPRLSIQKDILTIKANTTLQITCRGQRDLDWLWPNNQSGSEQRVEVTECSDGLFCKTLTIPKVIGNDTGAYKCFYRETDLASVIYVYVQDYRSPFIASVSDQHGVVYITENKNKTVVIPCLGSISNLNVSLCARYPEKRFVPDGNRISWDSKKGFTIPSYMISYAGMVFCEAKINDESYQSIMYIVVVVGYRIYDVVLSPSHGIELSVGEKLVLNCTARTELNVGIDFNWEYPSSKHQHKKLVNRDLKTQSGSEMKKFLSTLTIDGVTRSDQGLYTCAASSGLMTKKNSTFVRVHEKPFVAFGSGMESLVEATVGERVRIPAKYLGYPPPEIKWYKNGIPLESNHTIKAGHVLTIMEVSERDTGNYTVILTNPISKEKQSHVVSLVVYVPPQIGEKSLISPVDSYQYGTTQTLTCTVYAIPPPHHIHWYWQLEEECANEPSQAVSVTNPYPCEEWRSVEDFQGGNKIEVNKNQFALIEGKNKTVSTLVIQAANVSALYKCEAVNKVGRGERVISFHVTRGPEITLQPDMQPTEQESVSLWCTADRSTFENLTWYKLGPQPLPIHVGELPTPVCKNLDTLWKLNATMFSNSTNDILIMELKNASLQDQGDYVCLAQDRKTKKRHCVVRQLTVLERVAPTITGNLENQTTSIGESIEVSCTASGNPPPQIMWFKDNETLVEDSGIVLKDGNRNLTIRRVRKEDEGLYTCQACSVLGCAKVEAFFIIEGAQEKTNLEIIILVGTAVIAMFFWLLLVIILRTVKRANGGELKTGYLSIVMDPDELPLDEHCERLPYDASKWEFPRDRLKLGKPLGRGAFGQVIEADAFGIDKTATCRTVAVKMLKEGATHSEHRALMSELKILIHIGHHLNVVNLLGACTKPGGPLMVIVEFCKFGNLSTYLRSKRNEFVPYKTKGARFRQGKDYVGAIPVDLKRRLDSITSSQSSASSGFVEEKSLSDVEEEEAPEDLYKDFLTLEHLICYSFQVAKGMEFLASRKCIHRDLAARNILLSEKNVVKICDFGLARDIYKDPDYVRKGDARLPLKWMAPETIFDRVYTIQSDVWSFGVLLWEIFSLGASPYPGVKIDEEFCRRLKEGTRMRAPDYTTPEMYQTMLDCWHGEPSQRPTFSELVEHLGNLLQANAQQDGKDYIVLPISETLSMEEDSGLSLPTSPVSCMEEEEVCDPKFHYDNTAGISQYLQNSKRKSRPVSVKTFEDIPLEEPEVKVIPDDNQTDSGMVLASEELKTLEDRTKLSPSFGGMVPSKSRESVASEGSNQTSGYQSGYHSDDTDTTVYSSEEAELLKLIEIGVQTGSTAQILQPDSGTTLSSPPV
Method in brief: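 Cell-free recombinant VEGFR2 kinase, fluorescent substrate with electrophoretic mobility-shift separation; read 1 h after dosing. Screened at 25 uM in duplicate, hits to concentration-response up to 50 uM; loss-of-signal versus DMSO.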

[9] = biological target: rabbit Imidazoline 2 Central (I2C), CKB (gene 100009085) (UniProt P00567); test: NVS_ENZ_rabI2C: NovaScreen (NVS) Enzymatic Assay for rabbit Imidazoline 2 Central (I2C) (AID 2283228)
Chain of rabbit Imidazoline 2 Central (I2C), CKB (gene 100009085) (P00567 whole entry, looked up): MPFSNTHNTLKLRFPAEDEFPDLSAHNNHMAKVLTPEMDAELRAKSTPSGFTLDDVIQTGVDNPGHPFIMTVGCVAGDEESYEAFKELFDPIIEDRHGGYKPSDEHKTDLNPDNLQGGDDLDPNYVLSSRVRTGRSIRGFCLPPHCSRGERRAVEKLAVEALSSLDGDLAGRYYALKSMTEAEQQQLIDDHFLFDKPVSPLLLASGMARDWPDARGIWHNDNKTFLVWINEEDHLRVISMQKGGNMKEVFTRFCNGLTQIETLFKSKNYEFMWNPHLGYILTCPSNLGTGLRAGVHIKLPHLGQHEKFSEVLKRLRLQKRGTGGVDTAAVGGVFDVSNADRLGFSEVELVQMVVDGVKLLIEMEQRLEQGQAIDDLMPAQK
Method in brief: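 Rabbit brain membranes, cell-free; readout by filter-based scintillation counting 1.5 hours after dosing, loss of signal vs DMSO. Initial duplicate test at 25 uM, then concentration-response with 50 uM top concentration.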

[10] = biological target: rat Constitutive Nitric Oxide Synthase (CNOS), Nos1 (gene 24598) (UniProt P29476); test: NVS_ENZ_rCNOS: NovaScreen (NVS) Enzymatic Assay for rat Constitutive Nitric Oxide Synthase (CNOS) (AID 2283236)
Method in brief: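 Enzyme activity in rat brain membrane preparation, read 1 h after dosing by filter-based radiometric scintillation counting. Primary screen in duplicate at 25 uM; actives (e.g., ≥30% inhibition) then run in concentration-response up to 50 uM.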

[11] = biological target: bovine Dopamine Receptor (DR), Non-selective Binding, DRD1 (gene 281125) (UniProt Q95136); test: NVS_GPCR_bDR_NonSelective: NovaScreen (NVS) G Protein-Coupled Receptor Assay for bovine Dopamine Receptor (DR), Non-selective Binding (AID 2283241)
Chain of bovine Dopamine Receptor (DR), Non-selective Binding, DRD1 (gene 281125) (Q95136 whole entry, looked up): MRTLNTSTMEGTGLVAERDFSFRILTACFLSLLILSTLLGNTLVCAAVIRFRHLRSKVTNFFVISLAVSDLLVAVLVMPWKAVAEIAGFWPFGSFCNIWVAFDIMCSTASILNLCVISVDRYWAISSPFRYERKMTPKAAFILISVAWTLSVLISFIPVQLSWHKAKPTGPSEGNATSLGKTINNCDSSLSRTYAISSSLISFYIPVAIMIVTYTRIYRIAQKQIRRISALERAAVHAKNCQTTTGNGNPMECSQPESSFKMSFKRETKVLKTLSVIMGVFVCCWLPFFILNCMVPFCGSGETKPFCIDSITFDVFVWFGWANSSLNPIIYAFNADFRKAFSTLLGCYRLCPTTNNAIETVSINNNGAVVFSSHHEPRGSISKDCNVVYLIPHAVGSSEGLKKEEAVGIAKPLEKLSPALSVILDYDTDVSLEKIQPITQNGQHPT
Method in brief: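 Bovine striatal membranes; radioligand displacement read by filtration and scintillation counting 1 h after dosing, loss of signal vs DMSO. Screened in duplicate at 25 uM, then concentration-response for hits.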

[12] = biological target: human Protein Tyrosine Phosphatase Non-receptor Type 6 (PTPN6), PTPN6 (gene 5777) (UniProt P29350); test: NVS_ENZ_hPTPN6: NovaScreen (NVS) Enzymatic Assay for human Protein Tyrosine Phosphatase Non-receptor Type 6 (PTPN6) (AID 2283210)
Method in brief: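 Cell-free assay with recombinant PTPN6 expressed in SF9 cells, fluorescent substrate, product separated from substrate by electrophoretic mobility shift; read 1.33 hours after dosing. Primary screen in duplicate at 25 uM, actives retested in concentration series; DMSO baseline.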

[13] = NVS_GPCR_bNPY_NonSelective: NovaScreen (NVS) G Protein-Coupled Receptor Assay for bovine Neuropeptide Y (NPY) Receptor, Non-selective Binding (AID 2283245)
Method in brief: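 Bovine hippocampal membranes incubated 1 hour with radioligand and test chemical. Bound ligand measured by filter-based scintillation counting. Single-concentration screen at 25 uM in duplicate, then concentration-response up to 50 uM.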

[14] = biological target: human Protein Tyrosine Phosphatase Non-receptor Type 9 (PTPN9), PTPN9 (gene 5780) (UniProt P43378); test: NVS_ENZ_hPTPN9: NovaScreen (NVS) Enzymatic Assay for human Protein Tyrosine Phosphatase Non-receptor Type 9 (PTPN9) (AID 2283209)
Method in brief: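 Sf9-expressed enzyme in a cell-free assay, fluorescence read 1.33 h after dosing with mobility-shift separation of substrate and product. Tested at 25 uM in duplicate, then up to 50 uM; signal loss versus DMSO.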

[15] = biological target: human Protein Tyrosine Phosphatase Receptor Type B (PTPRB), PTPRB (gene 5787) (UniProt P23467); test: NVS_ENZ_hPTPRB: NovaScreen (NVS) Enzymatic Assay for human Protein Tyrosine Phosphatase Receptor Type B (PTPRB) (AID 2283211)
Method in brief: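 Recombinant human PTPRB with a fluorescent substrate, product separated by electrophoretic mobility shift; read 1 h after dosing. Primary screen in duplicate at 25 uM; actives then retested in concentration series; loss of signal versus DMSO.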

[16] = biological target: human Protein Tyrosine Phosphatase Receptor Type F (PTPRF), PTPRF (gene 5792) (UniProt P10586); test: NVS_ENZ_hPTPRF: NovaScreen (NVS) Enzymatic Assay for human Protein Tyrosine Phosphatase Receptor Type F (PTPRF) (AID 2283213)
Method in brief: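 Cell-free fluorescence enzyme assay with recombinant protein and substrate; product separated by electrophoretic mobility shift. Read 1 h after dosing, single 25 uM duplicate screen, then concentration-response up to 50 uM; loss of signal vs DMSO.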

[17] = biological target: human Protein Tyrosine Phosphatase Receptor Type M (PTPRM), PTPRM (gene 5797) (UniProt P28827); test: NVS_ENZ_hPTPRM: NovaScreen (NVS) Enzymatic Assay for human Protein Tyrosine Phosphatase Receptor Type M (PTPRM) (AID 2283215)
Method in brief: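 Cell-free recombinant PTPRM with fluorogenic substrate; product separated from substrate by electrophoretic mobility shift and read by fluorescence, 1.33 h after dosing. Primary screen single concentration (25 uM) in duplicate; actives retested in concentration series; loss of signal versus DMSO.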

[18] = biological target: human Sirtuin 2 (SIRT2), SIRT2 (gene 22933) (UniProt Q8IXJ6); test: NVS_ENZ_hSIRT2: NovaScreen (NVS) Enzymatic Assay for human Sirtuin 2 (SIRT2) (AID 2283217)
Method in brief: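 Cell-free recombinant human SIRT2, fluorescent substrate with product separated by electrophoretic mobility shift, 1 hr. Screened in duplicate at 25 uM; hits rerun singly in concentration-response up to 50 uM, relative to DMSO.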

[19] = biological target: human Sirtuin 1 (SIRT1), SIRT1 (gene 23411) (UniProt Q96EB6); test: NVS_ENZ_hSIRT1: NovaScreen (NVS) Enzymatic Assay for human Sirtuin 1 (SIRT1) (AID 2283219)
Method in brief: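 Cell-free recombinant SIRT1 with a fluorescent substrate; substrate and product separated by electrophoretic mobility shift and read by fluorescence intensity, 1 h after dosing. Primary screen at 25 uM in duplicate; hits re-run in concentration-response up to 50 uM, relative to DMSO.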

[20] = biological target: human Sirtuin 3 (SIRT3), SIRT3 (gene 23410) (UniProt Q9NTG7); test: NVS_ENZ_hSIRT3: NovaScreen (NVS) Enzymatic Assay for human Sirtuin 3 (SIRT3) (AID 2283222)
Method in brief: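 Cell-free enzyme assay with recombinant protein and fluorescent substrate, product separated by electrophoretic mobility shift; read 1 hour after dosing. Screened in duplicate at 25 uM, then singleton concentration-response up to 50 uM; loss of signal versus DMSO.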

For `O=C(c1ccccc1)c1ccccc1`, the outcome [1] was “inactive”.

In the case of `CS(=O)(=O)c1ccc([C@@H](CC2CCCC2)C(=O)Nc2cnccn2)cc1Cl`, the AC50 [2] is reported as 25 µM (active).

In the case of `NC(=NCCCCCCN=C(N)/N=C(\N)Nc1ccc(Cl)cc1)/N=C(\N)Nc1ccc(Cl)cc1`, the AC50 [3] is reported as 27.6 µM (active).

With `CCC(=O)O` the AC50 [4] was 0.00683 µM (active).

For `Cc1[nH]nc2c1N=C(c1ccccc1Cl)c1cc([N+](=O)[O-])ccc1N2`, the AC50 [5] was 23.1 µM (active), the AC50 [6] was 17.9 µM (active) and the AC50 [3] was 0.0098 µM (active). For the same compound, the AC50 [7] was 0.00229 µM (active) and the AC50 [8] was 0.00463 µM (active).

For `CNNCc1ccc(C(=O)NC(C)C)cc1`, the AC50 [4] was 25 µM (active).

For `N=C(N)c1ccc(OCCCCCOc2ccc(C(=N)N)cc2)cc1`, the AC50 [9] was 0.0332 µM (active), the AC50 [2] was 7.19 µM (active) and the AC50 [10] was 6.42 µM (active). For the same compound, the outcome [11] was “inactive”.

In the case of `O=C(CCCN1CCC(O)(c2ccc(Cl)cc2)CC1)c1ccc(F)cc1`, the AC50 [9] is reported as 14.4 µM (active) and the AC50 [11] is reported as 0.0124 µM (active).

In the case of `CC(=O)Nc1ccc(O)cc1`, the outcome [3] is reported as “inactive” and the outcome [2] is reported as “inactive”.

With `CCCCC(CC)C(=O)O` (stereo not drawn) the outcome [12] was “inactive”.

With `CCCCC=O` the outcome [2] was “inactive”.

With `Cc1ccc(C(=O)c2ccccc2)cc1` the AC50 [4] was 15.5 µM (active).

With `CCCCc1oc2ccccc2c1C(=O)c1cc(I)c(OCCN(CC)CC)c(I)c1` the outcome [9] was “inactive”, the outcome [8] was “inactive” and the outcome [13] was “inactive”.

With `CCCCCCCCCCCCOS(=O)(=O)O` the AC50 [14] was 16.8 µM (active), the AC50 [12] was 25 µM (active) and the AC50 [15] was 7.45 µM (active). The outcome [16] was “inactive”, the AC50 [17] was 25 µM (active) and the AC50 [18] was 25 µM (active). The outcome [19] was “inactive”, the outcome [20] was “inactive” and the outcome [5] was “inactive”. The AC50 [6] was 26 µM (active), the AC50 [7] was 29.3 µM (active) and the AC50 [8] was 16.9 µM (active). For the same compound, the outcome [10] was “inactive” and the outcome [1] was “inactive”.
